Bioassay records: PubChem BioAssay, The Scripps Research Institute Molecular Screening Center
ADAM17 inh = inhibits human ADAM17; P78536; recombinant ADAM17, EDANS/DABCYL FRET peptide cleavage; inhibition, % at 6.95 µM; hit rate 0.83% among 370,000;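 active means inhibition above the mean of compounds lying between control limits plus 3 SD, set per campaign, cut at about 8.5% in these data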;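 further: 0% = DMSO-only wells as the low control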
PLC-gamma1 inh = PLC-gamma1 (human) inhibition, primary screen. AID 720700. inhibition, % at 12.2 µM. purified PLC-gamma1, fluorogenic substrate, fluorescence. hit rate 0.84% among 370,000. P19174; in the data active means inhibition above about 9.5%
KLK7 zymogen act = activators of human kallikrein-7 zymogen | purified proKLK7, EDANS-DABCYL substrate fluorescence; 100% is mature enzyme control, 0% vehicle | activation, % at 7 µM | hit rate 0.9% among 370,000;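 active means activation above the mean of all tested compounds plus 3 SD, computed per campaign excluding outliers beyond control limits, cut at about 13% in these data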
PLC-beta3 inh = blocks human PLC-beta3 enzyme activity; Purified PLC-beta3, fluorogenic substrate, fluorescence; inhibition, % at 12.2 µM; hit rate 0.18% among 370,000; AID 720704;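 further: 0% = median of compound wells on plate and 100% = full blocker control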
sPLA2-III inh = Blocks human group III sPLA2 activity; Q9NZ20; QFRET BODIPY PC-A2 liposome hydrolysis, fluorescence; inhibition, % at 12.2 µM; hit rate 0.56% among 370,000; AID 743126;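 active means inhibition above mean plus 3 SD of compounds lying within the high and low control bounds, cut at about 19% in these data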;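 further: 0% = median of test compound wells and 100% = no enzyme DMSO wells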
ADAM10 inh = inhibits human ADAM10. inhibition, % at 7 µM. recombinant ADAM10, EDANS/DABCYL FRET peptide cleavage, 3 h. hit rate 0.62% among 370,000. O14672;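 active means inhibition above a per-campaign cutoff equal to the mean of compounds falling between control-based bounds plus 3 SD, cut at about 20% in these data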;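 further: 0% = DMSO wells while the 100% control is not disclosed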
Target sequence (O14672 214-748 limits assumed): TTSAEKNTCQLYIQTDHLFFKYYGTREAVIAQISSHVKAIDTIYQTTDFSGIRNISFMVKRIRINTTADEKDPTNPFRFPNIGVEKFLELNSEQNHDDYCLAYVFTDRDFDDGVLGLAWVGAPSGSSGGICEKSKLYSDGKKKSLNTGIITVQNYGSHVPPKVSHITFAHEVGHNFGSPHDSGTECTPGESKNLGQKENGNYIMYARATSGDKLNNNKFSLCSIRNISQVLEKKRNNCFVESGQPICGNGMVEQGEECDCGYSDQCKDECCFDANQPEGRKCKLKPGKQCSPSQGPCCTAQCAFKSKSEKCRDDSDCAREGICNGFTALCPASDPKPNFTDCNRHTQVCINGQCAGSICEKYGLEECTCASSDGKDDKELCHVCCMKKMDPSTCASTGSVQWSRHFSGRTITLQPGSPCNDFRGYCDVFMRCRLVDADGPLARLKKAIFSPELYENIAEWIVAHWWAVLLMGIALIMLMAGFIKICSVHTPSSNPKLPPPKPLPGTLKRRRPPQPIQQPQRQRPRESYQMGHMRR
ADAM10 ctr = inhibits human ADAM10 in ADAM17 exosite counter-screen. hit rate 47% among 2,900. recombinant ADAM10, EDANS/DABCYL FRET peptide cleavage, 3 h. inhibition, % at 6.95 µM. shares compounds with ADAM17 inh;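 active means mean inhibition over the triplicate runs exceeds the activity threshold set in the earlier primary screen, cut at about 20% in these data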;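 further: 0% = DMSO wells and 100% = marimastat wells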
ADAM17 confirm = human ADAM17 inhibition, confirmation; shares compounds with ADAM17 inh; recombinant ADAM17, EDANS/DABCYL QFRET peptide cleavage; inhibition, % at 6.95 µM; hit rate 65% among 2,900;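 active means mean inhibition across replicates above the hit cutoff set in the primary screen, cut at about 8.5% in these data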;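 further: 0% = DMSO wells and 100% = marimastat wells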
PLCgamma1 ctr = inhibits human PLC-gamma1 in PLC-beta3 counter-screen; purified PLC-gamma1, fluorogenic substrate, fluorescence; inhibition, % at 12.3 µM; hit rate 3.1% among 3,300; AID 743258; shares compounds with PLC-gamma1 inh; in the data active means inhibition above about 9.5%
PLCbeta3 conf = confirmation of human PLC-beta3 inhibitors; purified PLC-beta3, fluorogenic substrate fluorescence; shares compounds with PLC-gamma1 inh; inhibition, % at 12.3 µM; hit rate 1% among 3,300
The depositor's hits bear a star; i = inactive; x = not tested or not shown. Only some compounds are listed: those with a hit (about 3.4% of all), similar ones and a draw of the others. Unless noted, no stated cut-off is given here; in the data, active means inhibition above about 11%; inactive means the rest.

SMILES	ADAM17 inh	PLC-gamma1 inh	KLK7 zymogen act	PLC-beta3 inh	sPLA2-III inh	ADAM10 inh	ADAM10 ctr	ADAM17 confirm	others
O=C(CN1CCN(C(c2ccccc2)c2ccccc2)CC1)Nc1ccc(N2CCOCC2)cc1	-1	0	0	-3	3	-7	x	x
Cc1cc(C)cc(Cn2c3ccc(NC(=O)NCc4ccccc4)cc3c(=O)n2C)c1	i	-420	-2	-487	-1	i	x	x
CC(C)n1nnnc1C1(C)CCCCC(=O)N1Cc1cccc(C(F)(F)F)c1 (configuration not stated)	2	2	-1	4	8	4	x	x
CSc1ccccc1NC(=O)Nc1cccc(Cl)c1	9.7*	2	0	3	-29	14	15	10*
COc1cc(NC(=O)C2CCCN(S(=O)(=O)c3ccc(Cl)s3)C2)cc(OC)c1 (configuration not stated)	10*	-2	0	2	-24	5	35*	19*
O=C(/C=C(/c1ccc(Cl)cc1)n1cncn1)c1ccccc1	9.7*	7	0	11*	-11	9	3	4	PLCgamma1 ctr=-4;PLCbeta3 conf=0
O=c1oc2ccc(NS(=O)(=O)c3cccc4cccnc34)cc2s1	12*	10*	0	-3	-22	4	6	7	PLCgamma1 ctr=0;PLCbeta3 conf=-1
COc1ccc(S[C@]2(C(=O)N3CCN(C(C)=O)CC3)CC(=O)N(C(=O)CCc3ccccc3)[C@@H]2c2ccc(OC)cc2)cc1	16*	11*	1	-1	-19	19	24*	13*	PLCgamma1 ctr=1;PLCbeta3 conf=-1
Cc1oc2c(c(C)cc3oc(=O)c(CC(=O)N[C@@H](C)C(=O)O)c(C)c32)c1C	-118	i	9	i	1	i	x	x
CCNC(=O)C/C(C)=N/NC(=O)C1CCCCC1	8.9*	11*	0	8	3	7	-3	0	PLCgamma1 ctr=0;PLCbeta3 conf=-1
Nc1[nH]c(C(=O)c2ccc(Cl)cc2)c(-c2ccc(Br)cc2)c1C(=O)NCCc1c[nH]c2ccccc12	3	-5	0	-7	-32	0	x	x
COc1cc(NC(=S)NCCC(c2ccccc2)c2ccccc2)c(OC)cc1Cl	9.7*	0	-1	2	0	9	25*	14*
O=C(Nc1ccccn1)N1CCOCC1	0	1	1	-1	4	9	x	x
CC(NC(C)c1ccccc1Cl)C(=O)Nc1cccc(S(=O)(=O)N2CCCCC2)c1 (configuration not stated)	11*	9.8*	1	-5	-12	3	16	10*	PLCgamma1 ctr=1;PLCbeta3 conf=1
CC(=O)N1c2ccc(C)cc2Sc2c1ccc1ccccc21	12*	8	1	7	-17	18	16	9.0*
COC(=O)c1cccc(N2C(=O)C[C@](Sc3ccc(OC)cc3)(C(=O)N3CCOCC3)[C@H]2c2ccc(OC)cc2)c1	14*	15*	1	6	-2	18	17	9	PLCgamma1 ctr=-5;PLCbeta3 conf=0
CCCCNC(=O)C1(C(=O)c2ccc(OC)cc2)CC(c2ccccn2)=NO1 (configuration not stated)	-3	0	0	0	-2	-3	x	x
COc1ccc(Cl)cc1NC(=S)NCCC(c1ccccc1)c1ccccc1	9.8*	0	0	-2	2	11	20*	9
Cc1ccccc1N/N=C/c1sc(=O)n(Cc2cccc(C(=O)O)c2)c1Cl	-2	-3	0	-21	-12	-5	x	x
CC(C)Cn1cnc2c(Sc3c([N+](=O)[O-])ncn3C)nc(N)nc21	9.4*	22*	-1	12*	-1	13	16	8	PLCgamma1 ctr=2;PLCbeta3 conf=5
COC(=O)[C@]12C[C@H](CC(=O)N3CCN(C(=O)C4CC4)CC3)C(=O)N(CCC3=CCCCC3)C1=C[C@H](C1CCCC1)O[C@@H]2C	-1	-2	0	-4	-14	4	x	x
